Most compounds without a hit are left out; they make up all but 3.4% or so of the library.
PP5 inh: PP5 phosphatase inhibitors, primary screen, biochemical, fluorescence; Serine/threonine-protein phosphatase 5 (Homo sapiens), P53041; purified PP5c, OMFP substrate fluorescence; inhibition, % at 6.7 µM; 320,000 tested, 0.18% active;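 active means inhibition above the campaign's mean inhibition across all tested compounds plus 3 SD, cut at about 9.5% in these data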;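 further: 0% = DMSO only and 100% = 100 µM cantharidin control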
PAFAH1B3 inh: PAFAH1B3 enzyme inhibitors, primary screen, biochemical, fluorescence polarization, human; Platelet-activating factor acetylhydrolase IB subunit alpha1 (Homo sapiens), Q15102; recombinant PAFAH1B3, FP-rhodamine probe; inhibition, % at 3.39 µM; 340,000 tested, 0.28% active;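 active means inhibition above the screen-wide average of all tested compounds plus 3 SD, cut at about 25% in these data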;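 further: 0% = enzyme with DMSO only and 100% = wells lacking PAFAH1B3 protein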
PAFAH1B2 inh: PAFAH1B2 enzyme inhibitors, primary screen, biochemical, fluorescence polarization, human. recombinant PAFAH1B2, FP-rhodamine activity probe. inhibition, % at 3.39 µM. 340,000 tested, 1.2% active. AID 492953, 2010;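 active means inhibition above the mean of all tested compounds plus 3 SD, cut at about 24% in these data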;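 further: 0% = enzyme with DMSO and 100% = wells lacking PAFAH1B2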
PAFAH2 inh: PAFAH2 enzyme inhibitors, primary screen, biochemical, fluorescence polarization, human; recombinant PAFAH2, FP-rhodamine activity probe; inhibition, % at 3.39 µM; AID 492956, 2010; 340,000 tested, 0.99% active; Platelet-activating factor acetylhydrolase 2, cytoplasmic (Homo sapiens), Q99487;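 active means inhibition above the mean over all tested compounds plus 3 SD, cut at about 30% in these data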;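 further: inhibitors block probe labeling of enzyme so polarization drops; 0% = enzyme with DMSO and 100% = wells lacking PAFAH2 protein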
PP1 counter: PP1-alpha phosphatase inhibitors, primary screen, counter-screen for PP5 inhibitor project, biochemical, fluorescence, OMFP substrate, single point | Serine/threonine-protein phosphatase PP1-alpha catalytic subunit (Homo sapiens), P62136 | inhibition, % at 6.7 µM | 320,000 tested, 0.9% active | AID 2235, 2010 | purified PP1alpha;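 active means inhibition above the mean inhibition of all tested compounds plus 3 SD, computed separately for each screening campaign, cut at about 15% in these data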
pPAFAH inh: pPAFAH enzyme inhibitors, primary screen, biochemical, fluorescence polarization, human. Platelet-activating factor acetylhydrolase (Homo sapiens), Q13093. recombinant pPAFAH, FP-rhodamine probe fluorescence polarization. inhibition, % at 3.39 µM. 330,000 tested, 1.5% active. AID 463082, 2010;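 active means inhibition above the mean inhibition across the screen plus 3 SD, cut at about 25% in these data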;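 further: inhibitors block binding of the rhodamine activity-based probe so polarization drops; 0% = enzyme with DMSO and 100% = wells lacking pPAFAH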
Target sequence (Q13093 whole entry, looked up): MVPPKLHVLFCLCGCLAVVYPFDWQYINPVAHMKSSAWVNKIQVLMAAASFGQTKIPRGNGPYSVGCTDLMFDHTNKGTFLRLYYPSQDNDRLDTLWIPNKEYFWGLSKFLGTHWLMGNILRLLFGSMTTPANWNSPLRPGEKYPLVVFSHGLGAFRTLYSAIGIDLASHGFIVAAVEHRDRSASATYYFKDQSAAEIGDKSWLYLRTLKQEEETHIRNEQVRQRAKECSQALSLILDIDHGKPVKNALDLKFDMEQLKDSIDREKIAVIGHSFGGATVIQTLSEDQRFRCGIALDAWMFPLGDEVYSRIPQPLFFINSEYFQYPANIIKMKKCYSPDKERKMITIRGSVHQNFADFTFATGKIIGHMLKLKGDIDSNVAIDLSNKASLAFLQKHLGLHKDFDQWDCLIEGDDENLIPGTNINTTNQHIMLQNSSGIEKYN
pPAFAH confirm: pPAFAH (PLA2G7) enzyme inhibitors, confirmation, biochemical, fluorescence polarization, human | shares compounds with pPAFAH inh | recombinant pPAFAH, FP-Rh probe fluorescence polarization | inhibition, % at 3.39 µM | 2,300 tested, 72% active;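 active means mean inhibition of the triplicate above the hit cutoff set for the earlier primary screen, cut at about 25% in these data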;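 further: 0% = enzyme with DMSO and 100% = wells lacking pPAFAH enzyme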
* marks the source's active call; other numbers are inactive results; · = no result given.

SMILES	PP5 inh	PAFAH1B3 inh	PAFAH1B2 inh	PAFAH2 inh	PP1 counter	pPAFAH inh	pPAFAH confirm
COc1ccccc1-c1cccc([C@@H]2C[C@H]3[C@H](CON3C)CN2C(=O)C(C)(C)C)c1	·	6	-4	7	·	·	·
Nn1c(SCC(=O)N2CCCC2=O)nnc1-c1cccs1	1	1	1	7	0	-4	·
CC(OC(=O)CCCN=C1NS(=O)(=O)c2ccccc21)C(=O)N(C)c1ccccc1 (stereo unspecified)	0	6	-1	1	-9	68*	0
CC(=O)NC(c1ccc(Cl)cc1Cl)c1ccc2cccnc2c1O (stereo unspecified)	·	4	-1	0	·	·	·
O=C(COC(=O)c1ccc(O)cc1)Nc1ccc(N2CCCCC2)cc1	0	4	4	60*	-3	48*	34*
Cc1cc(SCC(=O)c2ccc(O)c(O)c2)n2nc(C)c(-c3ccccc3)c2n1	-1	13	-1	17	10	72*	88*
COc1cccc(/C=C2\SC(=S)N(CCCC(=O)Nc3ccc(C(=O)O)cc3)C2=O)c1	1	4	1	6	8	-2	·
NC(=O)c1ccc(NC(=O)COC(=O)c2ccc3c(c2)OCCO3)cc1	1	11	5	18	-3	0	·
Oc1ccc(-c2cn3c(n2)SCC3)cc1O	-2	12	5	23	4	56*	21
Cc1ccc(/C=C/C(=O)OCC(=O)NCCc2ccc(S(N)(=O)=O)cc2)o1	·	1	-3	-4	·	2	·
CC(Oc1ccccc1F)C(=O)NNC(=O)CCNC(=O)c1ccccc1Cl (stereo unspecified)	3	3	4	-1	-5	54*	-1
CCOC(=O)/C(C#N)=C/C1=C(N2CCOCC2)CC(C)(C)OC1	1	-2	-3	8	-4	10	·
COC(=O)C1OCOC2C(C(=O)OC)OCOC12 (stereo unspecified)	·	-2	1	1	·	·	·
CNc1ccc2c3c(cccc13)C(=O)N(C)C2=O	-26	68*	58*	71*	-42	54*	39*
CCOC(=O)c1cc(C#N)c(SCC(N)=O)[nH]c1=O	1	19	5	9	6	51*	1
CCCS(=O)(=O)c1c(S(=O)(=O)CCC)c2c(C(N)=O)cccn2c1C(=O)c1ccc(F)cc1	-4	8	3	0	-2	0	·
O=c1[nH]c(-c2ccccc2)ncc1Oc1ccccc1	-3	·	·	·	-6	10	·
O=C(O)c1cc(-c2ccco2)nn1-c1cccc(Cl)c1	-3	12	9	16	12	40*	16
Cc1[nH]c2ccccc2c1/C=N/NC(=O)c1cccc(S(=O)(=O)Nc2cccc(C(F)(F)F)c2)c1	8	43*	35*	12	2	40*	40*
CC(C)c1ccc(CNCCCSc2ncccn2)cc1	-2	10	1	5	1	-2	·
CN(C(=S)NC(=O)C1CC1)c1ccc(O)cc1	2	-2	8	-1	2	61*	2
C[C@]12c3[nH]c4ccccc4c3CCN1C(=O)C(CC(=O)NCCCn1ccnc1)C[C@@H]2C(=O)N1CCOCC1 (stereo partly specified)	·	-5	1	-10	·	-1	·
O=C(Nc1cccc(-c2cccc(F)c2)c1)C1CCN(C2CCOCC2)CC1	0	0	0	-3	-1	5	·
O=C(/C=C/c1ccc(S(=O)(=O)N2CCOCC2)cc1)NCc1ccccc1F	0	-2	2	-4	-5	3	·
CC(C)C[C@@H](CO)NS(=O)(=O)c1c(F)cccc1F	·	2	7	0	·	·	·
SMILES	PP5 inh	PAFAH1B3 inh	PAFAH1B2 inh	PAFAH2 inh	PP1 counter	pPAFAH inh	pPAFAH confirm
Cc1cc(/C=C2\SC(=S)NC2=O)c(C)[nH]1	1	12	-1	15	0	46*	1
N#CCCn1nc(-c2ccccc2)c2ccccc2c1=O	-1	0	6	7	-2	0	·
COc1ccc(C(=O)CC(=O)C(=O)Nc2ccc([N+](=O)[O-])cc2C)cc1	1	15	6	-8	1	48*	8
COc1cccc(C(=O)NCc2ccc(-c3nc4ccccc4s3)cc2)c1	-2	1	-1	0	-1	5	·
COc1ccc(C)cc1Nc1n[n+](-c2ccccc2)c(-c2c(Cl)cccc2Cl)s1	1	·	·	·	7	53*	53*
O=C1C(CSCc2ccccc2)NC(=S)N1c1ccccc1 (stereo unspecified)	-3	·	·	·	3	37*	-1
Cc1ccc(S(=O)(=O)Nc2cc(Cl)c(O)c3ncccc23)cc1	3	19	8	5	6	46*	37*
CSc1ccc(/C=C/C(=O)OCC(=O)c2ccc[nH]2)cc1	0	0	-5	6	3	-1	·
CCNc1ccc(Br)cc(C(=O)/C=C/c2ccccc2Cl)c1=O	-1	9	3	36*	7	46*	28*
COc1ccc(O)c(C(=O)C2c3ccccc3C(=O)N2c2ccc(C)cc2)c1 (stereo unspecified)	2	1	4	4	-1	40*	-1
Cc1ccc(N=Nc2c(O)[nH]c(=O)[nH]c2=O)cc1S(=O)(=O)Nc1ccc(Br)cc1	·	13	0	18	·	76*	25
O=C(Nc1ccccc1NC(=O)c1ccccc1F)c1ccccc1F	·	2	-1	-1	·	·	·
COc1cc(C(=O)OCC(=O)NC2CCCC2)cc(OC)c1OC	1	7	7	18	1	0	·
COC(=O)c1c(-c2c(Cl)cccc2Cl)noc1NC(=O)NN1CCOCC1	-2	-1	5	27	-2	1	·
